Records with an inconclusive call do not appear. The source made the active and inactive calls. The calls were made as follows: active = hit-call score of the fitted dose curve at least 0.9, where 1 is the maximum; inconclusive = response in the unintended direction; inactive = score below 0.9.
Test: ATG_M_06_TRANS: Attagene TRANS-FACTORIAL HepG2 Assay for M06 Transcription Factor (Internal Marker) (AID 2282983)
Details: HepG2 Attagene TRANS M06 internal marker reporter
Experimental: ATG_TRANS is a cell-based, multiplexed-readout assay that uses HepG2, a human liver cell line, with measurements taken at 24 hours after chemical dosing in a 24-well plate.ATG_M_06_TRANS is one of 30 assay component(s) measured or calculated from the ATG_TRANS assay. It is designed to make measurements of mRNA induction, a form of inducible reporter, as detected with fluorescence intensity signals by Reverse transcription polymerase chain reaction (RT-PCR) and Capillary electrophoresis technology.Data from the assay component ATG_M_06_TRANS was analyzed into 1 assay endpoint. This assay endpoint, ATG_M_06_TRANS, was analyzed in the positive analysis fitting direction relative to DMSO as the negative control and baseline of activity. Using a type of inducible reporter, measures of mRNA for gain-of-signal activity can be used to understand the background control at the transcription factor-level as they relate to the gene . Furthermore, this assay endpoint can be referred to as a secondary readout, because this assay has produced multiple assay endpoints where this one serves a background control function. To generalize the intended target to other relatable targets, this assay endpoint is annotated to the background measurement intended target family, where the subfamily is internal marker.
Human liver HepG2 cells are transiently transfected with multiple reporter transcription units (MRTUs) in 6-well plates using FuGene 6 reagent (Roche; 3 ml FuGene/1 mg DNA). The MRTU constructs are regulated by a cis-regulating element (promoter). […] A major difference between the CIS and TRANS system is that in CIS activities of endogenous TFs are measured, whereas the TRANS assay evaluates changes in activities of exogenous, chimeric NR-Gal4 proteins. […] At the end of 24 hour incubation, total RNA was isolated using TriZol reagent (Invitrogen). The isolated RNA is then reverse-transcribed using oligo(dT) primer and Mo-MLV reverse transcriptase (Invitrogen) with DNAse I (Ambion) treatment for 30 min. The one-tenth of the produced cDNA was amplified by PCR using Taq DNA polymerase (Invitrogen) and two reporter sequence-specific primers. The PCR products were fluorescently labeled by primer extension with 6-arboxyfluorescein (6-FAM) 5'-labeled reporter sequence-specific primer (2 min at 95 C, 20 s at 68 C and 10 min at 72 C) and these products were digested with 5U of HpaI (New England Biolabs) for 2h at 37 C. The fragments were purified using Qiaquick PCR columns (Qiagen), analyzed on an ABI 3130xL genetic analyzer (Applied Biosystems) with peak positions identified by using a set of X-rhodamine (ROX)-labeled MapMarker1000 molecular weight standards (BioVentures). The raw capillary electrophoresis data was processed using Attagraph software (Attagene).
In the case of `CCN=c1cc2oc3cc(NCC)c(C)cc3c(-c3ccccc3C(=O)OCC)c-2cc1C`, the outcome is reported as “inactive”. For `CC(=O)C=O`, the outcome was “inactive”. For `Cc1cccc(C)n1`, the outcome was “inactive”. In the case of `CCN(CC)c1ccc(C=O)c(O)c1`, the outcome is reported as “inactive”. For `CC(O)C#CC(C)O` (stereo not given), the outcome was “inactive”. In the case of `Cc1cc(=O)[nH]c(C(C)C)n1`, the outcome is reported as “inactive”. For `CC(C)=CCCC(C)O` (stereo not given), the outcome was “inactive”. In the case of `C[Si](Cl)(Cl)CCC(F)(F)C(F)(F)C(F)(F)C(F)(F)C(F)(F)C(F)(F)F`, the outcome is reported as “inactive”. With `CCN(CC)c1ccc(C=O)cc1` the outcome was “inactive”. With `CN(C)C(C)(C)CO` the outcome was “inactive”. With `O=C(O)CCC(F)(F)C(F)(F)C(F)(F)F` the outcome was “inactive”. For `O=C=NCc1cccc(CN=C=O)c1`, the outcome was “inactive”. In the case of `NCC(F)(F)C(F)(F)C(F)(F)C(F)(F)C(F)(F)C(F)(F)C(F)(F)C(F)(F)F`, the outcome is reported as “inactive”. With `O=S(=O)(Cl)C(F)(F)C(F)(F)C(F)(F)C(F)(F)C(F)(F)C(F)(F)C(F)(F)C(F)(F)F` the outcome was “inactive”. In the case of `O=C(Cl)C(F)(F)C(F)(F)C(F)(F)C(F)(F)C(F)(F)C(F)(F)C(F)(F)F`, the outcome is reported as “inactive”. In the case of `Cc1ccc(S(=O)(=O)C(I)I)cc1`, the outcome is reported as “inactive”. For `OCC(F)(F)C(F)(F)C(F)(F)CO`, the outcome was “inactive”. With `CC(C)(C)C(=O)C1C(=O)c2ccccc2C1=O` the outcome was “inactive”. With `FC(F)(F)C(F)(F)C(F)(F)CC1CO1` (stereo not given) the outcome was “inactive”. For `Nc1c(Br)cc([N+](=O)[O-])cc1Br`, the outcome was “inactive”. In the case of `CC1CCCCC1`, the outcome is reported as “inactive”. For `O=C1C=CC(=O)N1c1ccccc1`, the outcome was “inactive”. For `CC(=O)c1ccccc1N`, the outcome was “inactive”. In the case of `OCCCC(F)(F)C(F)(F)C(F)(F)C(F)(F)C(F)(F)C(F)(F)C(F)(F)C(F)(F)F`, the outcome is reported as “inactive”. With `COC(F)(C(F)F)C(F)(F)F` (stereo not given) the outcome was “inactive”. In the case of `Cc1cc(C)c(O)c(C(C)(C)C)c1`, the outcome is reported as “inactive”. For `CCOC(=O)C1CC(=O)C(=C(O)C2CC2)C(=O)C1` (stereo not given), the outcome was “inactive”. With `OCC(F)(F)C(F)(F)C(F)(F)C(F)(F)C(F)(F)C(F)(F)CO` the outcome was “inactive”. In the case of `OCCCCl`, the outcome is reported as “inactive”. In the case of `CCC(=O)OC(C)c1ccccc1` (stereo not given), the outcome is reported as “inactive”. With `N#CCCOCCC#N` the outcome was “inactive”. With `O=C(O)C(F)(F)C(F)(F)C(F)(F)OC(F)(F)F` the outcome was “inactive”. For `CC1=CCC(=O)O1`, the outcome was “inactive”. For `OCC(O)CC(F)(F)C(F)(F)C(F)(F)C(F)(F)F` (stereo not given), the outcome was “inactive”. For `NC(=O)C(F)(F)C(F)(F)C(F)(F)C(F)(F)C(N)=O`, the outcome was “inactive”. In the case of `O=c1[nH]cccc1O`, the outcome is reported as “inactive”. For `COCCOCCC[Si](C)(O[Si](C)(C)C)O[Si](C)(C)C`, the outcome was “inactive”. With `FC(F)(F)C(F)(F)C(F)(F)C(F)(F)C(F)(F)C(F)(F)C(F)(F)CCI` the outcome was “inactive”. For `OCCCCC(F)(F)C(F)(F)C(F)(F)C(F)(F)F`, the outcome was “inactive”. For `O=C(Cl)C(F)(F)C(F)(F)C(F)(F)C(F)(F)C(F)(F)C(F)(F)F`, the outcome was “inactive”.

— PubChem BioAssay (EPA / NIEHS)
